{
  "source": "PubChem BioAssay AID743152",
  "about": "(Broad Institute, 2013)",
  "note": "The source made the active and inactive calls.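 Rule for the calls: active = compounds that cut cell ATP glow, with a fitted half-effect dose at or under their top tested dose; inconclusive = flat partial loss of 30 to 70 percent, or poor fit; inactive = the rest.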",
  "data": [
    {"experiment": "A549 cell cytotoxicity, dose response, cytotoxicity control, CellTiter-Glo luminescence, dry powder, set 2 (AID 743152)", "conditions": "A549 viability, CellTiter-Glo ATP luminescence, 72 h; series mostly up to 26 µM; activity, negative = cytotoxicity: at the top concentration", "values": [
      {"compound": "CCN1N=C(c2ccc(N(CC)CC)cc2)[C@H](C)CC1=O", "activity, negative = cytotoxicity": "-8.64% (inactive)"},
      {"compound": "C[C@H]1CC(=O)NN=C1c1ccc(N2CCOCC2)c(F)c1", "activity, negative = cytotoxicity": "1.72% (inactive)"},
      {"compound": "C[C@@H]1CC(=O)NN=C1c1ccc(-c2cncnc2)cc1", "activity, negative = cytotoxicity": "1.75% (inactive)"},
      {"compound": "C[C@@H]1CC(=O)NN=C1c1ccc(C2CCCCC2)cc1", "activity, negative = cytotoxicity": "4.9% (inactive)"},
      {"compound": "Cn1c(NC(=O)c2ccccc2)nc2ccccc21", "activity, negative = cytotoxicity": "-8.4% (inactive)"},
      {"compound": "CC(=O)Nc1ccc(C2=NNC(=O)C[C@H]2C)cc1[N+](=O)[O-]", "activity, negative = cytotoxicity": "4.47% (inactive)"},
      {"compound": "C[C@@H]1CC(=O)NN=C1c1ccc(N2CCOCC2)c(F)c1", "activity, negative = cytotoxicity": "10.5% (inactive)"},
      {"compound": "C[C@@H]1CC(=O)NN=C1c1ccc(N2CCOCC2)cc1", "activity, negative = cytotoxicity": "-5.32% (inactive)"},
      {"compound": "COc1cc2c(cc1OC)-c1cc(=Nc3c(C)cc(C)cc3C)n(C)c(=O)n1CC2", "activity, negative = cytotoxicity": "12.6% (inactive)"},
      {"compound": "C[C@@H]1CC(=O)NN=C1c1ccc(F)c(F)c1", "activity, negative = cytotoxicity": "-0.368% (inactive)"},
      {"compound": "CCN(CC)c1ccc(C2=NNC(=O)CC2C)cc1[N+](=O)[O-]", "note": "(stereo not drawn)", "activity, negative = cytotoxicity": "10.5% (inactive)"},
      {"compound": "O=C1CN2Cc3c(ccc(Cl)c3Cl)N=C2N1", "activity, negative = cytotoxicity": "12.6% (inactive)"},
      {"compound": "C[C@@H]1CC(=O)NN=C1c1ccc(Cl)cc1", "activity, negative = cytotoxicity": "-0.617% (inactive)"}
    ]}
  ]
}
